Measured values reported in ChEMBL document CHEMBL3988442, “University of Dundee, Small-Polar-MMV Screening Library” (2021).
Among all 48,000 compounds or so, about 13,000 (27%) showed an effect of 50% or more. Some of the results follow.

These compounds were tested on Wolbachia pipientis (assay: Anti-Wolbachia Cell-Based Screen). Conditions: 5 µM.
Format: functional
Parameters: scale not given: in the data most compounds retested in dose-response had high values

| Structure (SMILES) | Percent Effect [%] |
| --- | --- |
| COc1ccc(CN(Cc2cnc(N)nc2)CC2CCCO2)c(OC)c1.O=C(O)CC(O)(CC(=O)O)C(=O)O (configuration not stated) | 113.1 |
| CN1CCN(Cc2c[nH]cn2)CC12CCC(=O)N(CC1CC1)CC2 (configuration not stated) | -17.33 |
| CCCn1cc(-c2ccnc(NC3CCCc4ccccc43)n2)c(C)n1 (configuration not stated) | 2.739 |
| CNS(=O)(=O)c1cccc(C(C)NCc2ccc(C)o2)c1 (configuration not stated) | -6.612 |
| Cc1nc(C)n(CC2CCCN2CC(=O)Nc2cc(C)on2)n1 (configuration not stated) | 98.7 |
| CCc1cnc(CN(C)C(=O)Nc2cnc3c(c2)c(C)nn3C)s1 | -8.075 |
| COC(=O)c1cc(CN2CCN(c3ncccc3C)CC2)ccc1O | 0.3059 |
| Cc1noc(CCCC(=O)NC(C)c2cn(-c3ccccc3)nn2)n1 (configuration not stated) | -6.671 |
| Cc1cccnc1NC(=O)NCc1ccc(N2CCNC(=O)C2)cc1 | -1.064 |
| CC(=O)Nc1sccc1C(=O)C(C)(C)C | 20.74 |
| Cc1cccc(N2CCN(Cc3nc(CC4CC4)no3)CC2)n1 | -32.1 |
| COc1ccccc1OCC(=O)Nc1ncccc1Cl | -0.249 |
| COc1cccc(OCCNCc2c(C)nn(C)c2N(C)C)c1 | -5.717 |
| CCn1ncc(CN2CCc3nc(-c4cccnc4)nc(O)c3C2)c1C | 89.32 |
| Cc1cc(C)nc(NCc2cc3n(n2)CCCN(C(=O)C2CCC2)C3)n1 | 104.2 |
| CC(=O)N1CCN(C2CCc3ccccc32)CC1 (configuration not stated) | 10.52 |
| COc1ccc(C)cc1CN(C)Cc1nc2c(cnn2C)c(=O)[nH]1 | -1.165 |
| CN(C)CCN(C)C[C@@H]1CN(Cc2cccc(O)c2)C[C@@H]1CO | -1.662 |
| CC(C)Nc1ccnc(-c2ccnc3c2ccn3C)n1 | -57.68 |

| Structure (SMILES) | Percent Effect [%] |
| --- | --- |
| COCC(=O)Nc1ccc(-c2noc([C@@H]3CCCN3C(C)C)n2)cn1 | 57.87 |
| COC(=O)C(NC(=O)C1CCCC1)c1cc(F)ccc1F (configuration not stated) | 111.2 |
| Cc1ccnc2c1NC(=O)CN2C(=O)CCc1cccs1 | 21.37 |
| Cl.Fc1ccc(F)c(CN2CCC(c3cc4ncccc4cn3)CC2)c1 | 84.15 |
| CC(C)(C)C(=O)N1C[C@@H](F)[C@@H](OCc2nc3ccccc3o2)C1 | -2.26 |
| CCCC(=O)N(C)c1cccc2ncccc12 | -4.906 |
| CCCn1ncc(C2CC(=O)NCc3nc4sc(C)cn4c32)c1C (configuration not stated) | 0.1811 |
| CC(C)(C)OC(=O)N1CCN(c2cccnc2)CC1C(=O)O (configuration not stated) | 114.7 |
| CN(C)c1cccc(C(=O)Nc2cnn(CC(N)=O)c2)c1 | -9.995 |
| CCc1noc(CN(C)C(=O)c2ccnc(OC3CCC3)c2)n1 | -5.488 |
| Cn1ncc2cnn(CC(O)COCc3ccccc3Cl)c2c1=O (configuration not stated) | -6.755 |
| O=C(NCc1ccco1)[C@H]1C[C@@H]2CCN(c3ccncn3)C[C@@H]2O1.O=C(O)C(F)(F)F | 48.28 |
| Cc1cc(C(=O)NCC(O)CN2CCCC2=O)ccc1F (configuration not stated) | -5.14 |
| O=C(c1cccs1)N1CCc2nnc(COc3cncnc3)n2CC1 | 6.421 |
| O=C(NCCc1nncn1C1CC1)C1(c2ccccc2)CCC1 | -10.81 |
| CCCS(=O)(=O)N1CCC2(CCC(=O)N(CCc3ccccc3)C2)CC1 | 19.11 |
| CC(Cn1cccn1)C(=O)N1CCC(NS(C)(=O)=O)CC1 (configuration not stated) | -5.413 |
| CC(C)n1cc(CN2CCCN(C(=O)COC3CCCC3)CC2)cn1 | 98.23 |
